Most compounds without a hit are left out; they make up all but 9.2% or so of the library.
ELG1 genotoxic: qHTS screen for small molecules that induce genotoxicity in human embryonic kidney (HEK293T) cells expressing luciferase-tagged ELG1. Potency, µM (titrated, usually from 46 µM), most hits filed as activators. AID 504466, 2011. HEK293T ELG1-luciferase reporter, luminescence, 16 h. 1.3% of 330,000 active; also: nearly all actives have a fitted effect of over 60% in size
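Genotoxicity was scored as increased ELG1-luciferase reporter signal, measured by ONE-Glo luminescence (30 min, room temperature). Compound or vehicle exposure of the HEK293T reporter cells lasted 16 hr at 37°C.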
ELG1 DNA repair: qHTS screen for small molecules that inhibit ELG1-dependent DNA repair in human embryonic kidney (HEK293T) cells expressing luciferase-tagged ELG1. AID 504467, 2011. HEK293T ELG1-luciferase reporter, luminescence, 16 h; DNA damage induced by 5-fluorouridine. 2.3% of 330,000 active. Potency, µM (top dose mostly 46.1 µM), hits mostly inhibitors; also: nearly all actives have a fitted effect of over 55% in size
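5-Fluorouridine DNA damage + compound/DMSO, 2,000 cells/well, 16 h, 37 °C/5% CO2. ONE-Glo, 30 min RT, luminescence. Readout = decrease in reporter signal.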
NPC1 prom act: qHTS Assay for NPC1 Promoter Activators | Huh7 NPC1 promoter luciferase reporter, 24 h | Potency, µM (series often up to 9.22 µM), actives largely listed as activators | 2.4% of 320,000 active; also: nearly all actives have a fitted effect of over 60% in size
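In 1536-well qHTS, Huh7 cells harboring an NPC1 promoter–luciferase construct received compound for 24 h; activation was quantified by luminescence following luciferase reagent addition.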
SMN2 splice up: qHTS Assay for Enhancers of SMN2 Splice Variant Expression. HEK293 SMN2-luciferase splicing reporter, luminescence, 30-36 h. Potency, µM (doses to about 46.1 µM), actives largely listed as activators. 2.8% of 210,000 active. AID 1458, 2008; also: nearly all actives have a fitted effect of over 55% in size
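qHTS luciferase splicing reporter: luminescence rises when SMN2 exon 7 is included in transfected HEK293 cells. Compound exposure lasted 30-36 h at 37C, with 4.5 mM final sodium butyrate as control, followed by a ONE-Glo read.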
FLuc counter: qHTS profiling assay for firefly luciferase inhibitor/activator using purifed enzyme and Km concentrations of substrates (counterscreen for miR-21 project); purified FLuc, Km substrates, luminescence inhibition; Potency, µM (top dose mostly 57.5 µM), usual class: inhibitors; 6.9% of 360,000 active; AID 588342, 2011; Luciferin 4-monooxygenase (Photinus pyralis), P08659; also: nearly all actives have a fitted effect of over 55% in size
Target sequence (P08659 whole entry, looked up): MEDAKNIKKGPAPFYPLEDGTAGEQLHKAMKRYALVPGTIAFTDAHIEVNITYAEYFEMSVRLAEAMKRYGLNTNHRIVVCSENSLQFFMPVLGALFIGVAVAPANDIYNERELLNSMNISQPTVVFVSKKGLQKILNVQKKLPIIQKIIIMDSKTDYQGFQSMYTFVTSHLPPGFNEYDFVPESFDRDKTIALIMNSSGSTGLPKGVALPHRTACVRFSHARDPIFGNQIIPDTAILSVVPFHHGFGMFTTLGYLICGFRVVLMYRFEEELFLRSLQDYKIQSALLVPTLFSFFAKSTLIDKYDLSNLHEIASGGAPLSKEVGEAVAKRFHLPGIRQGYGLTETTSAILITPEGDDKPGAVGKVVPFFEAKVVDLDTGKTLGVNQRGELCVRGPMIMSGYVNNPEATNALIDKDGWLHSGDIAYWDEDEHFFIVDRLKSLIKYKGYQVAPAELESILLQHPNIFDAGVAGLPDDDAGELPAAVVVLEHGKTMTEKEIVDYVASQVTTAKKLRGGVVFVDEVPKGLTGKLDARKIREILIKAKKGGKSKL
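Purified P. pyralis luciferase (10nM final) with 10uM D-luciferin and 10uM ATP (Km levels) in 50mM Tris acetate pH 7.5, 10mM Mg acetate, 0.01% Tween-20, 0.05% BSA; qHTS 6-point titration, ~60 µM downward; luminescence read.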
Rab9 prom act: qHTS Assay for Rab9 Promoter Activators; Huh7 Rab9 promoter-luciferase reporter, luminescence, 24 h; Potency, µM (series often up to 9.22 µM), usual class: activators; 2.8% of 320,000 active; also: nearly all actives have a fitted effect of over 60% in size
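Promoter activation is measured as luciferase luminescence in Huh7 cells stably transfected with a Rab9 promoter–luciferase construct, following 24 h compound exposure at 37 °C and 10 min reagent incubation at ambient temperature.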
A number is an active result; n = inactive; u = inconclusive; x = no result shown; [ ] = dose if it differs, or a comment. Calls follow the shape of the dose curve; as a rule, active = well fitted curve in the direction sought with a large enough effect; inconclusive = small, poorly fitted or top-dose-only effect, or another doubt; inactive = no such curve, though single readings can be large; an effect the other way counts as inactive or inconclusive.

SMILES | ELG1 genotoxic | ELG1 DNA repair | NPC1 prom act | SMN2 splice up | FLuc counter | Rab9 prom act
Cc1ccc(-c2cc(C(F)(F)F)n3ncc(C(=O)N4CCN(C)CC4)c3n2)cc1 | n | 9.2µM | n | n | n | n
Cc1c(C(=O)N/N=C/c2ccc(O)c(Br)c2)sc(N)c1C#N | u | n | n | u | 13.5µM | n
Cc1ccc(NC(=O)c2nc[nH]c2C(=O)NCc2ccccc2)cc1 | n | n | n | x | n | n
CC(C)[C@@H](CO)NC(=O)c1ccc2c3n(nc2c1)-c1ccc(Cl)cc1CO3 | u | u | 1.41µM | x | 8.49µM | 1.12µM
CCCCNc1ncnc2c1cnn2-c1ccc(Cl)cc1 | 2.3µM | u | u | 5µM | 2.7µM | u
Cc1c(C(=O)OC2CCC(C)CC2)[nH]c2c1C(=O)CCC2 (stereo not drawn) | 2.6µM | u | 0.5µM | 2.5µM | 4.3µM | 0.45µM
COc1ccc(N2CCN(C(=O)c3cnn(-c4ccc(F)cc4)c3-n3cccc3)CC2)cc1 | x | x | x | x | n | x
CC(=O)c1sc(NC(=O)C(C)(C)C)nc1C | n | n | n | n | n | n
CC(C)[C@H]1C(=O)Nc2ccccc2N1C(=O)N[C@@H](Cc1ccccc1)C(=O)N[C@H](C(=O)O)c1ccccc1 | n | u | n | x | n | n
O=C(NCc1ccccc1)c1cnc2n(c1=O)CCS2 | n | n | n | n | n | n
COc1ccc(-c2cc(C(=O)NCCCN3CCCC3=O)c3ccccc3n2)cc1 | n | u | n | x | 12µM | n
Brc1ccc(-c2cn3ccccc3n2)s1 | 0.651µM | u | 1µM | 7.08µM | 0.757µM | 0.355µM
COc1ccc(/C=N/Nc2nc(-c3cccc(S(=O)(=O)N4CCCC4)c3)cs2)cc1OC | n | u | n | n | u | n
CCN(CC)c1ccc(/C=N/NC(=O)c2ccc([N+](=O)[O-])cc2)cc1 | n | n | n | x | n | n
COc1ccc(NC(=O)c2ccc3c(c2)C(=O)N(CC2CCCO2)C3=O)cc1 (stereo not drawn) | n | n | n | x | u | n
CCOC(=O)Cc1csc(N/C(=N/S(=O)(=O)c2cc(Br)ccc2OCC)c2ccccc2)n1 | n | n | n | n | n | n
COc1ccc(-c2nc(NC(C)=O)sc2-c2ccccc2)cc1 | n | 21µM | n | n | n | n
COc1ccc(-n2cccc2/C=C/[N+](=O)[O-])cc1 | n | 23.1µM | n | n | n | n
Cc1ccc(-n2ncc3c(N4CCC(Cc5ccccc5)CC4)ncnc32)cc1 | x | x | x | x | n | x
COc1ccc(-c2nnc(Nc3nc4c(OC)cccc4s3)o2)c(OC)c1 | n | n | n | n | 9.53µM | n
CCCC(=O)Nc1ccc(NC(=O)c2ccccc2OC)cn1 | n | n | n | n | u | n
Cc1cc(NCc2ccccn2)n2nc(C)c(-c3ccc(Cl)cc3)c2n1 | n | 26µM | n | x | u | n
COC1(C(F)(F)F)NC(=O)N(c2ccc(F)cc2)C1=O (stereo not drawn) | x | x | x | n | n | x
Cc1nn(C)c(C)c1C1Nc2ccccc2C(=O)N1O (stereo not drawn) | n | n | n | n | n | n
Fc1ccc([C@H]2CCNCC2COc2ccc3c(c2)OCO3)cc1 (stereo partly drawn) | x | x | x | n | x | x
SMILES | ELG1 genotoxic | ELG1 DNA repair | NPC1 prom act | SMN2 splice up | FLuc counter | Rab9 prom act
Oc1ccccc1/C=N/c1c(-c2ccco2)nc2ccccn12 | u | u | u | n | 27µM | u
O=C(c1c[nH]c2ccccc12)N1CCN(c2ccccc2)CC1 | n | n | n | n | n | n
O=C(N/N=C1\CCc2ccccc21)c1ccncc1 | u | u | u | 20µM | 21.3µM | u
COc1ccc(S(=O)(=O)N(CC(=O)NCCSc2ccccc2)c2ccc(Cl)cc2)cc1 | x | x | x | n | n | x
Brc1ccsc1-c1csc(-c2ccncc2)n1 | u | u | n | x | u | n
COc1cc2ccccc2cc1C(=O)Nc1ccc(Cl)cn1 | u | u | 2µM | x | u | 1.4µM
O=S(=O)(Nc1ccc(N2CCOCC2)cc1)c1ccc(F)cc1F | n | n | n | n | n | n
Cc1cc(C)cc(Nc2nc3ccccc3nc2-n2nc(C)cc2C)c1 | x | x | x | n | n | x
CCOCCCNC(=O)CN1C(=O)c2c(c3ccccc3n2C)C1c1ccc(OC)cc1 (stereo not drawn) | x | x | x | x | n | x
O=C(NCC1CCCO1)c1ccc(-c2ccccc2Cl)o1 (stereo not drawn) | u | u | 3.5µM | x | 17µM | 2.8µM
NC(=O)c1cc2ccc(O)cc2oc1=NCc1ccccc1 | n | 9.2µM | n | n | n | n
Cc1cccc(CCNC(=O)c2ccc3c(c2)nc2n3CCCCC2)c1 | x | x | x | x | 4.78µM | x
O=C(Nc1ccc2c(c1)OCCO2)c1c(F)c(F)c(F)c(F)c1F | n | n | n | n | n | n
Cc1cc(C)c2c(-n3cccc3)c(C(=O)NCCCN3CCCCC3C)sc2n1 (stereo not drawn) | x | x | x | x | n | x
CCOc1ccc(-c2nnc(SCC(=O)Oc3ccccc3)o2)cc1 | x | x | x | x | n | x
O=C(OCc1nc2ccccc2s1)c1cccs1 | x | x | x | u | 2.69µM | x
CCCCc1ccc(NC(=O)CSC2=C(C#N)C(c3ccco3)C3=C(CCCC3=O)N2)cc1 (stereo not drawn) | n | 18µM | n | n | n | n
COc1cc(/C=N/N=C2/NC(=O)C(Cc3ccc(F)cc3)S2)ccc1O (stereo not drawn) | u | u | n | n | 2.7µM | n
Cc1cc(NC(=O)c2cccc(Oc3ccccc3)c2)n[nH]1 | u | u | 2.8µM | u | 6.7µM | 0.89µM
O=C(Oc1ccc(N2C(=O)CCC2=O)cc1)c1ccccc1Cl | n | n | n | n | 24µM | n
Cc1cc(C)c2oc(-c3ccc(Cl)c(NC(=O)c4ccc(C#N)cc4F)c3)nc2c1 | n | u | n | u | 17µM | n
Cc1ccc(S(=O)(=O)Oc2ccc(N3C(=O)C4C5CCC(C5)C4C3=O)cc2)cc1 (stereo not drawn) | n | 8.2µM | n | n | n | n
CCCc1ccc(OCC(=O)Nc2cc(S(=O)(=O)CC)ccc2O)cc1 | n | n | n | x | 27µM | n
CCOc1ccc(/C=C/C(=O)Nc2cccc(C(C)=O)c2)cc1 | n | u | u | u | 1.2µM | u
O=C(Nc1ccc2c(c1)OCCO2)C1CCN(C(=O)c2ccc([N+](=O)[O-])cc2)CC1 | n | u | n | n | n | n
COc1ccc(C(=O)Nc2ccc3oc(-c4cccnc4)nc3c2)cc1 | x | x | x | n | u | x
C[C@@H](CCC(=O)O)C(=O)O | x | x | x | n[9.22 µM] | x | x
O/N=C1/C2C3C(Br)C4C5CC(C1C53)C24 (stereo not drawn) | n | n | n | n | n | n

High-throughput results (PubChem)
